Data from the supplement of paper PMC8728848.
The full list was thinned out, with the strongest signals kept by preference.

Assays:
Assay in all cases: glycan array binding signal (z-score within array); higher = stronger binding
Details in all cases: glycan notation: IUPAC condensed, linker removed
[1] = target: Fuc(a1-2)Gal(b1-3)GalNAc
In short: (§1)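 The binding signal is a Z-score computed within each array and averaged over linkers. Arrays of the same protein sequence at different concentrations or buffers were also averaged together. Data originate from 3228 arrays in the Consortium for Functional Glycomics database, kept only where the protein sequence was available.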

[2] = target: Fuc(a1-2)Gal(b1-3)GlcNAc(b1-3)[Fuc(a1-3)[Gal(b1-4)]GlcNAc(b1-6)]Gal(b1-4)Glc
In short: as §1

[3] = target: Fuc(a1-2)Gal(b1-3)[Fuc(a1-4)]GlcNAc(b1-2)Man(a1-3)[Fuc(a1-2)Gal(b1-3)[Fuc(a1-4)]GlcNAc(b1-2)Man(a1-6)]Man(b1-4)GlcNAc(b1-4)GlcNAc
In short: as §1

[4] = target: Fuc(a1-2)Gal(b1-3)[Fuc(a1-4)]GlcNAc(b1-3)[Gal(b1-4)GlcNAc(b1-6)]Gal(b1-4)Glc
In short: as §1

[5] = target: Fuc(a1-2)Gal(b1-4)Glc
In short: as §1

[6] = target: Fuc(a1-2)Gal(b1-4)[Fuc(a1-3)]GlcNAc(b1-2)Man(a1-3)[Fuc(a1-2)Gal(b1-4)[Fuc(a1-3)]GlcNAc(b1-2)Man(a1-6)]Man(b1-4)GlcNAc(b1-4)GlcNAc
In short: as §1

[7] = target: Fuc(a1-2)[Gal(a1-3)]Gal(b1-4)GlcNAc
In short: as §1

[8] = target: Fuc(a1-2)[GalNAc(a1-3)]Gal(b1-3)GlcNAc(b1-2)Man(a1-3)[Fuc(a1-2)[GalNAc(a1-3)]Gal(b1-3)GlcNAc(b1-2)Man(a1-6)]Man(b1-4)GlcNAc(b1-4)GlcNAc
In short: as §1

[9] = target: Fuc(a1-2)[GalNAc(a1-3)]Gal(b1-4)GlcNAc(b1-3)Gal(b1-4)GlcNAc
In short: as §1

[10] = target: Fuc(a1-2)[GalNAc(a1-4)]Gal(b1-4)GlcNAc
In short: as §1

[11] = target: Fuc(a1-3)[Gal(b1-4)]GlcNAc(b1-3)GalNAc
In short: as §1

[12] = target: Gal(a1-3)Gal(b1-4)GlcNAc
In short: as §1

[13] = target: Gal(a1-3)Gal(b1-4)[Fuc(a1-3)]GlcNAc(b1-2)Man(a1-3)[Gal(a1-3)Gal(b1-4)[Fuc(a1-3)]GlcNAc(b1-2)Man(a1-6)]Man(b1-4)GlcNAc(b1-4)GlcNAc
In short: as §1

[14] = target: Gal(a1-3)GalNAc
In short: as §1

[15] = target: Gal(a1-4)Gal(b1-3)GlcNAc(b1-2)Man(a1-3)[Gal(a1-4)Gal(b1-3)GlcNAc(b1-2)Man(a1-6)]Man(b1-4)GlcNAc(b1-4)GlcNAc
In short: as §1

[16] = target: Gal(b1-3)GlcNAc(b1-2)Man(a1-3)[Gal(b1-3)GlcNAc(b1-2)Man(a1-6)]Man(b1-4)GlcNAc(b1-4)GlcNAc
In short: as §1

[17] = target: Gal(b1-3)GlcNAc(b1-3)Gal(b1-4)GlcNAc(b1-6)[Gal(b1-3)GlcNAc(b1-3)]Gal(b1-4)Glc
In short: as §1

[18] = target: Gal(b1-3)[Fuc(a1-4)]GlcNAc(b1-3)Gal(b1-4)GlcNAc
In short: as §1

[19] = target: Gal(b1-4)Glc6S
In short: as §1

[20] = target: Gal(b1-4)GlcNAc(b1-3)Gal(b1-4)GlcNAc
In short: as §1

[21] = target: Gal(b1-4)GlcNAc(b1-3)[Gal(b1-4)GlcNAc(b1-6)]GalNAc
In short: as §1

[22] = target: GalNAc(b1-3)Gal(a1-6)Gal(b1-4)Glc
In short: as §1

[23] = target: GlcNAc(b1-2)Man(a1-3)[GlcNAc(b1-2)Man(a1-6)]Man(b1-4)GlcNAc(b1-4)GlcNAc
In short: as §1

[24] = target: GlcNAc(b1-3)Man
In short: as §1

[25] = target: Kdn(a2-3)Gal(b1-4)Glc
In short: as §1

[26] = target: Man(a1-2)Man(a1-3)[Man(a1-2)Man(a1-6)]Man
In short: as §1

[27] = target: Man(a1-3)[Man(a1-6)]Man
In short: as §1

[28] = target: Neu5Ac(a2-3)Gal(b1-3)GalNAc(b1-4)[Neu5Ac(a2-3)]Gal(b1-4)Glc
In short: as §1

[29] = target: Neu5Ac(a2-3)Gal(b1-4)Glc
In short: as §1

[30] = target: Neu5Ac(a2-3)Gal(b1-4)GlcNAc(b1-3)Gal(b1-4)GlcNAc
In short: as §1

[31] = target: Neu5Ac(a2-3)Gal(b1-4)[Fuc(a1-3)]GlcNAc(b1-3)GalNAc
In short: as §1

[32] = target: Neu5Ac(a2-3)Gal(b1-4)[Fuc(a1-3)]GlcNAc(b1-6)[Gal(b1-3)]GalNAc
In short: as §1

[33] = target: Neu5Ac(a2-3)Gal(b1-4)[Fuc(a1-3)]GlcNAc(b1-6)[Neu5Ac(a2-3)Gal(b1-3)]GalNAc
In short: as §1

[34] = target: Neu5Ac(a2-3)GalNAc(b1-4)GlcNAc
In short: as §1

[35] = target: Neu5Ac(a2-3)[Neu5Ac(a2-6)]GalNAc
In short: as §1

[36] = target: Neu5Ac(a2-6)Gal(b1-4)GlcNAc
In short: as §1

[37] = target: Neu5Ac(a2-6)Gal(b1-4)GlcNAc(b1-3)Gal(b1-4)GlcNAc(b1-3)Gal(b1-4)GlcNAc
In short: as §1

[38] = target: Neu5Ac(a2-8)Neu5Ac(a2-3)[GalNAc(b1-4)]Gal(b1-4)Glc
In short: as §1

[39] = target: Neu5Ac9Ac(a2-6)Gal(b1-4)GlcNAc
In short: as §1

[40] = target: Neu5Gc(a2-6)Gal(b1-4)GlcNAc
In short: as §1

B1: SAG3 (Toxoplasma gondii), Q9BJ39 (protein)
chain: MQLWRRRAAGPASLGRQSLPLGCFFAAFGLCVLSAILGTGERGLFVAAGNSRRKITYFGTLTQKAPNWYRCSSTRAKEEVVGHVTLNKEHPDMTIECVDDGLGGEFLPLEGARSSYPRVCHIDAKDQDDCERNRGFLTDYIPGAKQYWYKIEKVEQNGEQSVLYKFTVPWILLPPAKQRYKVGCRYPNHEYCFVEVTVEPTPPMVEGKRVTCGYSESGPVNLEVDLSKNANFIEIRCGEQHHPQPSTYTLQYCSGDSVDPQKCSPQSLTNIFYDYSSSWWKGKLNGPDGATLTIPPGGFPEEDKSFLVGCSLTVDGPPFCNVKVRVAGNPRKWERGGGGHPGSGGLQPGTDGETQAGTGSSAGASSRMASVALAFLLGLLVHVAA
B1 was tested. Which “glycan array binding signal (z-score)” value [1] did it give?
The value was -0.359.

What about the “glycan array binding signal (z-score)” value [2] of the same binder?
Its value is 0.235.

What about the “glycan array binding signal (z-score)” value [3] of the same binder?
Its value is 6.32.

And the “glycan array binding signal (z-score)” value [4]?
Its value is 0.4.

And the “glycan array binding signal (z-score)” value [5]?
Its value is -0.397.

And the “glycan array binding signal (z-score)” value [6]?
Its value is 2.31.

What about the “glycan array binding signal (z-score)” value [7] of the same binder?
The value was 0.112.

What about the “glycan array binding signal (z-score)” value [8] of the same binder?
Its value is -0.473.

What about the “glycan array binding signal (z-score)” value [9] of the same binder?
The value was -0.084.

And the “glycan array binding signal (z-score)” value [10]?
Its value is -0.046.

What about the “glycan array binding signal (z-score)” value [11] of the same binder?
Its value is 2.86.

What about the “glycan array binding signal (z-score)” value [12] of the same binder?
Its value is -0.223.

And the “glycan array binding signal (z-score)” value [13]?
Its value is 4.74.

And the “glycan array binding signal (z-score)” value [14]?
Its value is -0.176.

And the “glycan array binding signal (z-score)” value [15]?
The value was -0.051.

What about the “glycan array binding signal (z-score)” value [16] of the same binder?
Its value is 0.157.

And the “glycan array binding signal (z-score)” value [17]?
The value was 0.551.

And the “glycan array binding signal (z-score)” value [18]?
Its value is -0.077.

And the “glycan array binding signal (z-score)” value [19]?
The value was -0.304.

And the “glycan array binding signal (z-score)” value [20]?
Its value is 0.013.

And the “glycan array binding signal (z-score)” value [21]?
Its value is -0.475.

What about the “glycan array binding signal (z-score)” value [22] of the same binder?
Its value is -0.162.

And the “glycan array binding signal (z-score)” value [23]?
The value was -0.352.

And the “glycan array binding signal (z-score)” value [24]?
Its value is 0.13.

And the “glycan array binding signal (z-score)” value [25]?
The value was 0.107.

What about the “glycan array binding signal (z-score)” value [26] of the same binder?
Its value is -0.088.

And the “glycan array binding signal (z-score)” value [27]?
Its value is 0.34.

What about the “glycan array binding signal (z-score)” value [28] of the same binder?
Its value is -0.184.

And the “glycan array binding signal (z-score)” value [29]?
Its value is -0.168.

And the “glycan array binding signal (z-score)” value [30]?
Its value is -0.053.

And the “glycan array binding signal (z-score)” value [31]?
The value was 16.

What about the “glycan array binding signal (z-score)” value [32] of the same binder?
Its value is 3.05.

And the “glycan array binding signal (z-score)” value [33]?
Its value is 2.02.

What about the “glycan array binding signal (z-score)” value [34] of the same binder?
Its value is -0.469.

What about the “glycan array binding signal (z-score)” value [35] of the same binder?
Its value is -0.226.

And the “glycan array binding signal (z-score)” value [36]?
The value was -0.372.

What about the “glycan array binding signal (z-score)” value [37] of the same binder?
The value was -0.049.

What about the “glycan array binding signal (z-score)” value [38] of the same binder?
Its value is 2.27.

And the “glycan array binding signal (z-score)” value [39]?
Its value is 0.292.

And the “glycan array binding signal (z-score)” value [40]?
Its value is -0.387.
